A short description of experiment [1]: ATG_CRE_CIS: Attagene CIS-FACTORIAL HepG2 Assay for human cAMP Responsive Element (CRE) binding protein 3 (AID 2282926). The conditions noted are these: HepG2 CRE cis-reporter, Attagene multiplexed mRNA; actives raise or lower the signal. A digest of the protocol:
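Readout: fluorescently labelled reporter transcripts resolved by capillary electrophoresis after RT-PCR, taken 24 h post-dosing in transfected HepG2. Endogenous transcription factor activity drives each cis-element reporter; gain or loss of signal fitted relative to DMSO control.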

The target in experiment [2] is CCAAT/enhancer-binding protein beta (Homo sapiens) (UniProt P17676). The experiment can be described thus: ATG_C_EBP_CIS: Attagene CIS-FACTORIAL HepG2 Assay for human CCAAT/Enhancer Binding Protein (C/EBP) beta (AID 2282927). The following applies: HepG2 Attagene cis-factorial transcription factor reporter; actives raise or lower the signal. In a few lines: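 HepG2, transient MRTU transfection, 24 h treatment. RT-PCR plus CE fluorescence; DMSO negative control, bidirectional fit.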
CCAAT/enhancer-binding protein beta (Homo sapiens), sequence (P17676 whole entry, looked up): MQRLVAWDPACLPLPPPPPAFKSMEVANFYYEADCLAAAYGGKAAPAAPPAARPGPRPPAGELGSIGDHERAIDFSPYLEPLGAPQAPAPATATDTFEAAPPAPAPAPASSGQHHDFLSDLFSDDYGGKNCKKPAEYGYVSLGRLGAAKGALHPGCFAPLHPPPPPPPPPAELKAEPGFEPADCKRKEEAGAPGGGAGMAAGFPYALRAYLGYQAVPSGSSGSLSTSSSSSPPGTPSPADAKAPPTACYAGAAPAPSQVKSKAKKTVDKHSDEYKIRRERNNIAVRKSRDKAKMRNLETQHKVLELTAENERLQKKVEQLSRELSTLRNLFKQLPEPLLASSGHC

A short description of experiment [3]: ATG_CMV_CIS: Attagene CIS-FACTORIAL HepG2 Assay for human CMV (Internal Marker) (AID 2282928).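 Further: endpoint acts as a background internal control marker rather than a target.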 The conditions noted are these: HepG2 CMV promoter reporter, transcription factor profiling; actives raise or lower the signal. A digest of the protocol: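 Bidirectional fits against DMSO are applied to reporter mRNA, read by RT-PCR with capillary electrophoresis, from HepG2 cells exposed 24 h. The endpoint serves as an internal CMV background marker within the cis-factorial reporter panel.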

For experiment [4], the target named is Aryl hydrocarbon receptor (Homo sapiens) (UniProt P35869). The experiment can be described thus: ATG_Ahr_CIS: Attagene CIS-FACTORIAL HepG2 Assay for human Aryl Hydrocarbon Receptor (Ahr) (AID 2282930). The conditions noted are these: HepG2 AhR cis-factorial reporter transcription; actives raise or lower the signal. A digest of the protocol: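 Endogenous factor activity is tracked through cis-promoter reporter units transfected into HepG2 cells. Transcript levels at 24 h are read by fluorescent RT-PCR and capillary electrophoresis, with activity in either direction scored relative to DMSO.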
Aryl hydrocarbon receptor (Homo sapiens), sequence (P35869 whole entry, looked up): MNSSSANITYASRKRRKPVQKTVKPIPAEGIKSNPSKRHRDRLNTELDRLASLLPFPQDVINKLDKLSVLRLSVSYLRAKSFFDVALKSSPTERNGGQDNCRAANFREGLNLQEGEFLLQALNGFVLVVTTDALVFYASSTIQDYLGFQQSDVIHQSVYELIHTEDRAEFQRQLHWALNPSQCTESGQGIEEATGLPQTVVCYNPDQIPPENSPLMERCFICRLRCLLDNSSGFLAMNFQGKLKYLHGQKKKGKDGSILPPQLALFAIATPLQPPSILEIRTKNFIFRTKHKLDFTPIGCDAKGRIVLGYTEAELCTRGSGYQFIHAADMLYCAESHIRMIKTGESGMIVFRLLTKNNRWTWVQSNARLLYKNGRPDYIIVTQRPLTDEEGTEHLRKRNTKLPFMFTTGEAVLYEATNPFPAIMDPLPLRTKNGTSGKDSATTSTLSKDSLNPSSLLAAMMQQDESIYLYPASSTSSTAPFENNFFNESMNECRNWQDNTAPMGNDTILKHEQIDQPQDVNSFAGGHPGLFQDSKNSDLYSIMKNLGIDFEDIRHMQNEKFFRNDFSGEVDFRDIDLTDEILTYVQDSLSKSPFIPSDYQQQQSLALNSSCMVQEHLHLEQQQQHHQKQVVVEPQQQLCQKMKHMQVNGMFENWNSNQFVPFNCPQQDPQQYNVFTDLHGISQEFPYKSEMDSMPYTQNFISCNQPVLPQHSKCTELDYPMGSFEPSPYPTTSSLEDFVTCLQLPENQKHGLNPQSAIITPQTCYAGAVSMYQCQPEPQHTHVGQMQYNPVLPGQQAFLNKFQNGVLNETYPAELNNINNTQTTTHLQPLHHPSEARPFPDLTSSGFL

Experiment [5] in a line: ATG_AP_1_CIS: Attagene CIS-FACTORIAL HepG2 Assay for human Activator Protein 1 (AP-1) (AID 2282931). The conditions noted are these: HepG2 Attagene cis-factorial AP-1 reporter mRNA; actives raise or lower the signal. A digest of the protocol:
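Reporter transcripts were measured 24 h after dosing by RT-PCR and capillary electrophoresis of fluorescent fragments. Cells: HepG2 carrying transfected cis-regulated reporter constructs reading endogenous factor activity. Gain or loss fitted against DMSO.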

Experiment [6] in a line: ATG_AP_2_CIS: Attagene CIS-FACTORIAL HepG2 Assay for human Activator Protein 2 (AP-2) (AID 2282932). The conditions noted are these: HepG2 AP-2 cis-reporter, Attagene transcription factor profiling; actives raise or lower the signal. In a few lines:
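Liver-derived HepG2 line, cis-reporter system measuring endogenous factors; 24 h dosing; reporter mRNA detected by fluorescent RT-PCR and capillary electrophoresis.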

The nature of experiment [7]: ATG_BRE_CIS: Attagene CIS-FACTORIAL HepG2 Assay for human Bone Morphogenetic Protein (BMP) Response Element (BRE) (AID 2282933). The conditions noted are these: HepG2 BMP response element reporter, Attagene transcription factor profiling; actives raise or lower the signal. In a few lines:
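Gain- or loss-of-signal was derived by bidirectional fitting against DMSO controls. The signal came from reporter mRNA, measured by RT-PCR and capillary electrophoresis, in HepG2 cells transiently carrying multiple reporter units and dosed for 24 h.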

The target of experiment [8] is Retinoic acid receptor alpha (Homo sapiens) (UniProt P10276). The experiment can be described thus: ATG_DR5_RAR_CIS: Attagene CIS-FACTORIAL HepG2 Assay for human Retinoic Acid Receptor Alpha (RARE), DR5 submotif (AID 2282934). The conditions noted are these: HepG2 Attagene cis-factorial RARE DR5 reporter, mRNA; actives raise or lower the signal. A digest of the protocol: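 After 24 h of chemical exposure, transiently transfected HepG2 cells were lysed for total RNA; the DR5-regulated reporter transcript was quantified via RT-PCR and capillary electrophoresis, with activity fitted bidirectionally against DMSO.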
Retinoic acid receptor alpha (Homo sapiens), sequence (P10276 whole entry, looked up): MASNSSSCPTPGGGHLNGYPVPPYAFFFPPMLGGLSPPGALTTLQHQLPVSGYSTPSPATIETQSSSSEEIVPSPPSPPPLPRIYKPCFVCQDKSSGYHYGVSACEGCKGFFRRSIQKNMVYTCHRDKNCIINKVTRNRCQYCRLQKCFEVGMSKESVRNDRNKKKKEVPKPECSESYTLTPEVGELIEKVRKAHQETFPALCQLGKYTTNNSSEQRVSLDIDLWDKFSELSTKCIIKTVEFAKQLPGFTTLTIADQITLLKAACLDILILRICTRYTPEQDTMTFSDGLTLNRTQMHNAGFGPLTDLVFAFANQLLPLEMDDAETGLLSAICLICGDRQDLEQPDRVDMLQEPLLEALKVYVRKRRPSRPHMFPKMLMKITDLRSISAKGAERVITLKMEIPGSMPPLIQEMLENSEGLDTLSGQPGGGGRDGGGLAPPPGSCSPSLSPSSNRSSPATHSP

Experiment [9] deals with Transcription factor E2F1 (Homo sapiens) (UniProt Q01094). The experiment can be described thus: ATG_E2F_CIS: Attagene CIS-FACTORIAL HepG2 Assay for human E2F Transcription Factor 1 (AID 2282935). The following applies: HepG2 Attagene cis-reporter, E2F reporter RNA transcripts; actives raise or lower the signal. A digest of the protocol:
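Liver-derived HepG2 cells expressing transfected promoter-driven reporter units received test chemical for 24 hours. Signal gains or losses were fitted bidirectionally against DMSO.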

A short description of experiment [10]: ATG_E_Box_CIS: Attagene CIS-FACTORIAL HepG2 Assay for human Enhancer Box (E-box) (AID 2282936). The conditions noted are these: HepG2 E-box cis-reporter transcription, actives raise or lower the signal. In a few lines:
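In this cell-based setup, HepG2 cells bearing transfected promoter-driven reporter units were exposed to chemicals for 24 h; reporter transcripts were amplified, 6-FAM-labelled, cut with HpaI and sized by capillary electrophoresis.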

Experiment [11] is described as follows: ATG_M_61_CIS: Attagene CIS-FACTORIAL HepG2 Assay for M61 Transcription Factor (Internal Marker) (AID 2282937). The conditions noted are these: HepG2 Attagene CIS-FACTORIAL M61 internal marker reporter; actives raise or lower the signal. A digest of the protocol: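 Readout: fluorescent reporter mRNA fragments resolved by capillary electrophoresis after RT-PCR. Transiently transfected human HepG2 cells carried MRTU constructs reporting endogenous TF activity; 24 h chemical exposure; gain or loss of signal fitted relative to DMSO.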

Experiment [12] in a line: ATG_EGR_CIS: Attagene CIS-FACTORIAL HepG2 Assay for human Early Growth Response 1 (EGR1) (AID 2282938). The conditions noted are these: HepG2 Attagene CIS-FACTORIAL EGR reporter mRNA; actives raise or lower the signal. In a few lines:
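Read-out: fluorescent reporter-mRNA fragments resolved by capillary electrophoresis after RT-PCR, 24 h post-dose in transiently transfected HepG2. Endogenous transcription-factor activity reported via cis-element-regulated reporter units; gain or loss fitted relative to DMSO.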

The nature of experiment [13]: ATG_M_19_CIS: Attagene CIS-FACTORIAL HepG2 Assay for M19 Transcription Factor (Internal Marker) (AID 2282939). The following applies: HepG2 Attagene CIS-FACTORIAL M19 internal marker reporter; actives raise or lower the signal. In a few lines: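 Following a 24 h exposure, RNA from transfected HepG2 cells was reverse-transcribed, PCR-amplified with reporter-specific primers, end-labelled with 6-FAM and HpaI-digested before capillary separation. Values represent gain or loss versus DMSO.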

Experiment [14] is described as follows: ATG_ERE_CIS: Attagene CIS-FACTORIAL HepG2 Assay for Estrogen Response Element (ERE) (AID 2282940). The following applies: HepG2 ERE cis-reporter, Attagene RNA transcript; actives raise or lower the signal. In a few lines: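 HepG2, transient cis-reporter units, 24 h exposure. RNA isolated, oligo(dT) RT, reporter-specific PCR, FAM extension, HpaI cut, CE detection. Gain/loss-of-signal vs DMSO.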

A short description of experiment [15]: ATG_Ets_CIS: Attagene CIS-FACTORIAL HepG2 Assay for human Erythroblast Transformation Specific (ETS) (AID 2282941). The following applies: HepG2 ETS cis-reporter transcription, actives raise or lower the signal. A digest of the protocol:
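Endogenous transcription factor activity read as reporter mRNA via RT-PCR and capillary electrophoresis, with gain or loss fitted bidirectionally against DMSO. Human HepG2 liver cells, transiently transfected CIS reporter constructs, 24 h exposure.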

Experiment [16] concerns the target Hepatocyte nuclear factor 3-beta (Homo sapiens) (UniProt Q9Y261). The experiment can be described thus: ATG_FoxA2_CIS: Attagene CIS-FACTORIAL HepG2 Assay for human Forkhead box A2 (FOXA2) (AID 2282942). The conditions noted are these: HepG2 cis-reporter transcription factor activity, 24 h; actives raise or lower the signal. A digest of the protocol: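 Readout: fluorescent reporter transcripts resolved by capillary electrophoresis after RT-PCR. Transiently transfected HepG2, 24 h compound exposure, endogenous TF activity at cis promoter elements. Gain or loss of signal fitted relative to DMSO.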

The nature of experiment [17]: ATG_FoxO_CIS: Attagene CIS-FACTORIAL HepG2 Assay for human Forkhead box O (FoxO) (AID 2282943). The following applies: HepG2 Attagene cis-reporter, FoxO element, mRNA; actives raise or lower the signal. A digest of the protocol: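 Transfected HepG2 reporter cells exposed to test chemical for 24 h; reporter RNA measured by reverse transcription, PCR and fluorescent capillary electrophoresis; curves fitted for increases and decreases against DMSO.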

The nature of experiment [18]: ATG_GATA_CIS: Attagene CIS-FACTORIAL HepG2 Assay for human GATA Binding Protein (AID 2282944). The following applies: HepG2 GATA cis-element reporter, Attagene multiplex mRNA; actives raise or lower the signal. A digest of the protocol: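 DMSO serves as negative control and baseline for bidirectional fitting of reporter mRNA changes. HepG2 cells bearing transiently transfected cis-promoter reporters were exposed 24 h; transcripts detected via RT-PCR and capillary electrophoresis.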

Experiment [19] in a line: ATG_DR4_LXR_CIS: Attagene CIS-FACTORIAL HepG2 Assay for human Liver X Receptor (LXR), DR4 submotif (AID 2282929). The conditions noted are these: HepG2 Attagene DR4 cis-reporter, mRNA transcription; actives raise or lower the signal. A digest of the protocol: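 Readout: reporter transcript fluorescence after RT-PCR and capillary electrophoresis, fitted bidirectionally against DMSO controls. Human HepG2 liver cells carried transiently transfected multiplexed reporter constructs; endogenous transcription factor activity measured 24 h post-dosing.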

Calls of active or inactive are those of the source. How the source made its calls: active means hit-call score of the fitted dose curve at least 0.9, where 1 is the maximum; inactive means score below 0.9.

Transcription factor E2F1 (Homo sapiens), sequence (Q01094 whole entry, looked up): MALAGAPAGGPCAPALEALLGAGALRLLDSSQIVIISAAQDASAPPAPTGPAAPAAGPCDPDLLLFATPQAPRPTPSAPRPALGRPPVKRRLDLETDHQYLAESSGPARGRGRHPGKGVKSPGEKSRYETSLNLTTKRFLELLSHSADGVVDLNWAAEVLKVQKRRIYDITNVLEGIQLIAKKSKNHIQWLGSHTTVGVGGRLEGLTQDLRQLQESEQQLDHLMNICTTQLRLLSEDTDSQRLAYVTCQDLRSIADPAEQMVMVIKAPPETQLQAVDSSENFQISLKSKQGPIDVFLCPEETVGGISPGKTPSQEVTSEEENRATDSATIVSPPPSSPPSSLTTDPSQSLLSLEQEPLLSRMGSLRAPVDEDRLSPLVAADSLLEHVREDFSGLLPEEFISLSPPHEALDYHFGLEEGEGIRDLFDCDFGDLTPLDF
Hepatocyte nuclear factor 3-beta (Homo sapiens), sequence (Q9Y261 whole entry, looked up): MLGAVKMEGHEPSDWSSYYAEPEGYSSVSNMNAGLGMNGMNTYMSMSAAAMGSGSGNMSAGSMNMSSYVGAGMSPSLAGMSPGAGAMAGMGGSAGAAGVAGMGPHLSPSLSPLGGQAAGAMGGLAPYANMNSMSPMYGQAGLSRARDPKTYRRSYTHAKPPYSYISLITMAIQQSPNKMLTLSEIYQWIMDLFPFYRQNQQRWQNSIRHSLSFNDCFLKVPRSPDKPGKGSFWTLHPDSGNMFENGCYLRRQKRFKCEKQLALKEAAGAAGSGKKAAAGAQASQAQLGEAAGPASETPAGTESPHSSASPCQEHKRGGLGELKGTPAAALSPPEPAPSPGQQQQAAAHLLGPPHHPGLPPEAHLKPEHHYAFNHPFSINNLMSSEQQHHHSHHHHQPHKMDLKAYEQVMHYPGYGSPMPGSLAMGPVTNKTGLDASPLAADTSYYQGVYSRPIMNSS

For `C=C(C)CCCC`, the compound was classed as inactive in experiment [1], in experiment [2], in experiment [3], in experiment [4], in experiment [5] and in experiment [6]. The compound was classed as inactive in [7], in [8], in experiment [9], in experiment [10], in experiment [11] and in experiment [12]. Besides, the outcome in [13], in [14], in experiment [15], in experiment [16], in experiment [17] and in [18] was inactive.

A word on the AC50: it is the concentration at which the activity in the assay is half-maximal. Regarding `CCCCCCCCCCCCCC[P+](CCCC)(CCCC)CCCC`, the AC50 was 0.758 µM (active) in experiment [1] and 0.745 µM (active) in experiment [7]. Moreover, the result in experiment [2], in experiment [3], in experiment [19], in experiment [4], in [5] and in experiment [6] was inactive. For the same compound, the compound was classed as inactive in experiment [8], in [9], in experiment [10], in [11], in [12] and in [14]. The call in [15], in experiment [16], in [17] and in experiment [18] was inactive.

Regarding `CSc1ccc(O)cc1C`, the call in experiment [1], in [2], in experiment [3], in experiment [19], in experiment [5] and in [7] was inactive. Further, the compound was called inactive in experiment [8], in experiment [9], in [10], in experiment [11], in [12] and in experiment [15]. Moreover, the call in [16] and in [17] was inactive. Besides, the AC50 in experiment [14] is 31.7 µM (active).

As for `N#Cc1ccccc1O`, the result in experiment [1], in experiment [2], in [3], in experiment [19], in experiment [5] and in [6] was inactive. Also, the call in experiment [7], in [8], in [9], in [10], in experiment [12] and in [13] was inactive. The compound was called inactive in experiment [15], in [16] and in experiment [17].

For `Brc1nc2ccccc2s1`, the outcome in [1], in [2], in [3], in experiment [6], in experiment [7] and in experiment [8] was inactive. For the same compound, the compound was called inactive in [9], in [11], in experiment [12], in [13], in experiment [14] and in experiment [15]. Also, the outcome in [16] and in experiment [17] was inactive. Besides, the figures for the AC50 in [5] and in experiment [10] were 65.1 µM (active) and 100 µM (active), respectively.

As for `F[Si-2](F)(F)(F)(F)F`, the outcome in [1], in experiment [2], in experiment [3], in [4], in experiment [6] and in experiment [7] was inactive. The outcome in experiment [8], in experiment [9], in experiment [10], in experiment [11], in [12] and in experiment [13] was inactive. Besides, the outcome in [14], in experiment [15], in experiment [16], in experiment [17] and in experiment [18] was inactive.

For `CC(C)OC=O`, the call in experiment [1], in experiment [2], in experiment [3], in [19], in [4] and in experiment [5] was inactive. Further, the call in [6], in experiment [7], in [8], in experiment [9], in [10] and in [11] was inactive. Moreover, the compound was classed as inactive in experiment [12], in [13], in experiment [14], in experiment [16] and in experiment [17].

The values are drawn from PubChem BioAssay (EPA / NIEHS).
